Article PMC7819943, “Rice protein-binding microarrays: a tool to detect cis-acting elements near promoter regions in rice”
Whole data set: some 39,000 sequences, median “fluorescence intensity (a.u.)” near 4,300, cut for the highest 2% near 39,000. This excerpt belongs to a sample that is enriched for the highest values.

biological target: T1, OsSMF1 (Oryza sativa, UniProt Q6ZLB0 1-436); assay: protein-binding microarray (RPBM); PBS, 2% BSA, 51.3 ng/ul salmon testes DNA, 50 uM zinc acetate, 200 nM TF, 25 C, 1 h; high values mean tight binding; settings: protein: recombinant; tags: N-terminal polyhistidine and DsRed monomer fusion (pET32a); chain copies: 2; label: CyDye5-dUTP incorporated in the synthesized complementary strand; 3' TTTTT single-stranded linker to array surface; dsDNA, one strand shown
T1 sequence: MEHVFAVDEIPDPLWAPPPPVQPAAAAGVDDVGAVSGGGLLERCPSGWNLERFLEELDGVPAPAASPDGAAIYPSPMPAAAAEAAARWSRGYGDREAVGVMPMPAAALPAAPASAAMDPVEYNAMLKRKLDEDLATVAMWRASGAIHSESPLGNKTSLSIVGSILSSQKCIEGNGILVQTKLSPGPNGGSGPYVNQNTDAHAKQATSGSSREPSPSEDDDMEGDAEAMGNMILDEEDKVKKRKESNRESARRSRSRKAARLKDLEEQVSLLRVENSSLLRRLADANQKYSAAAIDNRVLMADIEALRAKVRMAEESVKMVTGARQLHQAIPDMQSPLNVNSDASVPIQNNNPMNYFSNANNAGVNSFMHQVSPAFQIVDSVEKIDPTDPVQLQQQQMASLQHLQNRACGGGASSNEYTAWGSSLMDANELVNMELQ
Method in brief: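 A custom Agilent array was converted to double-stranded form by primer extension with Cy5-dUTP and blocked with 2% BSA. Protein at 200 nM in PBS with 2% BSA, salmon testes DNA and 50 µM zinc acetate was applied for 1 h at 25 °C, followed by washing. The proteins were polyhistidine–DsRed N-terminal fusions of transcription factors, expressed in E. coli BL21-CodonPlus and Ni–NTA-purified. The binding signal is per-feature fluorescence intensity (arbitrary units) from an Axon 4000B scanner.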

Row | Sequence | binding signal
1 | ATTGAAAAGTTTGGTTCAAATTAAAATTTTAGTAACAAAACGGAGTCACCTAGTGCAG | 24300 fluorescence intensity (a.u.)
2 | ATATATTCTATGTGGTCTGCCCACACGCAAGCATGAGCTCCGGAGTCACCTAGTGCAG | 3740 fluorescence intensity (a.u.)
3 | TCCCGCCAAATCACCGATCCGCGCCTCACGCCACGTCAACCGGAGTCACCTAGTGCAG | 16000 fluorescence intensity (a.u.)
4 | GGGCGGAGCTAGAATAAAATAAAGGAGGGTTCCACTCGTTCGGAGTCACCTAGTGCAG | 23100 fluorescence intensity (a.u.)
5 | GAGCAGCCAGCTCGCCAAGCCTAGCCATTCTTGATCTCTTCGGAGTCACCTAGTGCAG | 3280 fluorescence intensity (a.u.)
6 | GTGGAATATTTCTGATCATGGTTTGGGAATAAACGTTCTGCGGAGTCACCTAGTGCAG | 3310 fluorescence intensity (a.u.)
7 | CGGATCGAATTGCCACGTAAGCGGCACGTCAGTGCCATGTCGGAGTCACCTAGTGCAG | 20000 fluorescence intensity (a.u.)
8 | AATATTGTGTGTTGTTGTGTTGTCATCTGATATATTTTAGCGGAGTCACCTAGTGCAG | 6470 fluorescence intensity (a.u.)
9 | CTGAATTTGACTCTTGGATGGTGACTATGATGTCCAAGTACGGAGTCACCTAGTGCAG | 45100 fluorescence intensity (a.u.)
10 | AACAAAAGTTGTTTTGACTCACGCGGTGGCTGTTGTCTGTCGGAGTCACCTAGTGCAG | 6340 fluorescence intensity (a.u.)
11 | AGCTTCATCTGCAATCCTCCGCTGATCTCTCCCTGTCCGGCGGAGTCACCTAGTGCAG | 3940 fluorescence intensity (a.u.)
12 | ACATGCAAAGATGCCACATCATCATCCACTATCACTAATTCGGAGTCACCTAGTGCAG | 17600 fluorescence intensity (a.u.)
13 | CGACAGCGGAACGTGAGCTCTGGGGCGACGACGGCGGCAACGGAGTCACCTAGTGCAG | 46800 fluorescence intensity (a.u.)
14 | CCCGCGTCGCATTCAACGCCACGCACACCACTCCACTCCACGGAGTCACCTAGTGCAG | 3470 fluorescence intensity (a.u.)
15 | CAAAAGGACCATGGTGTGTGGATGACATGACTAGTGAGGCCGGAGTCACCTAGTGCAG | 4650 fluorescence intensity (a.u.)
16 | TGCCACGTCAGCGAAAACCACCATCTAAACCACCGCCATGCGGAGTCACCTAGTGCAG | 7960 fluorescence intensity (a.u.)
17 | TCACCTCCACCACCGTTGACGATGACACGCGGTGCGTCGCCGGAGTCACCTAGTGCAG | 4250 fluorescence intensity (a.u.)
18 | CGTAACGCGATCGAGAACCGACTCAGCCGAGACTCATCGTCGGAGTCACCTAGTGCAG | 3710 fluorescence intensity (a.u.)
19 | TCATAATATTATAAATTTGGACAAAGATATATCATATCACCGGAGTCACCTAGTGCAG | 3150 fluorescence intensity (a.u.)
20 | GTTAGCGTGGCATGCCACGTCATCTCACGAAGCGGGTTAGCGGAGTCACCTAGTGCAG | 18100 fluorescence intensity (a.u.)
21 | TTCGACACAGTCATACGTGAGTCGGATGGAGTTAGGTCTGCGGAGTCACCTAGTGCAG | 4150 fluorescence intensity (a.u.)

Row | Sequence | binding signal
22 | GAGTTGTCAAGGGATGTCATCCCGACGTCAACACGATGGCCGGAGTCACCTAGTGCAG | 4620 fluorescence intensity (a.u.)
23 | AGGACGAGACCCCATCCAACCACCCCAGCCACGTCAGCAACGGAGTCACCTAGTGCAG | 34000 fluorescence intensity (a.u.)
24 | ACTCCCTCGACGGTTTTGGAGGGCGATTTTGCTGACGTGGCGGAGTCACCTAGTGCAG | 47600 fluorescence intensity (a.u.)
25 | TCAATAATGTGTGCGTGACCTGGGCAAGTGGCGGTAGCAACGGAGTCACCTAGTGCAG | 3540 fluorescence intensity (a.u.)
26 | TCCAGCTCTGAATTTCACTCTGCATGCATAAGTTGCAGGACGGAGTCACCTAGTGCAG | 48100 fluorescence intensity (a.u.)
27 | ACTTGCCACGGTGCCGCCTAACAGGCAGCCGTACCTGCCTCGGAGTCACCTAGTGCAG | 3320 fluorescence intensity (a.u.)
28 | TTATTTTGGTCAGTTGAAGTGTGGAAAATGGTGAAAATCTCGGAGTCACCTAGTGCAG | 3880 fluorescence intensity (a.u.)
29 | GGTCGATGATGATGATGACGACGACGAGAGGAGGAGAGATCGGAGTCACCTAGTGCAG | 3820 fluorescence intensity (a.u.)
30 | ATTTAATAGTCCGGGAGGCATGCTTACGGACAAGGACGAACGGAGTCACCTAGTGCAG | 47100 fluorescence intensity (a.u.)
31 | GAGTGGAGAAGGCGCGCCACCGTCGCTAGAGCCGATGCTGCGGAGTCACCTAGTGCAG | 47700 fluorescence intensity (a.u.)
32 | CCCCTCCCCATCGTCAGCATCTTTCTTTCTCTTCCCATCCCGGAGTCACCTAGTGCAG | 6610 fluorescence intensity (a.u.)
33 | TTGTCAAATCATGGCGTCATTAGGCTTAAAAGATTCGTCTCGGAGTCACCTAGTGCAG | 4280 fluorescence intensity (a.u.)
34 | GATGTGACGTGATGTGATGGAAAGTTGGGAGTTGGGGAAACGGAGTCACCTAGTGCAG | 6040 fluorescence intensity (a.u.)
35 | GATTGGTAGTATTTAGTTGTGTATAATGTATTATTAGGTTCGGAGTCACCTAGTGCAG | 3720 fluorescence intensity (a.u.)
36 | AAACATTATTAAATAGGTGTATGAATGACAGTCATACTTGCGGAGTCACCTAGTGCAG | 3490 fluorescence intensity (a.u.)
37 | TAGAGGCAAGCACGACCAATGAGGACATAGGGAATGGTTCCGGAGTCACCTAGTGCAG | 9700 fluorescence intensity (a.u.)
38 | AAGCCTAAAACCTCCCCATCCACGTCACCCATCCTCCTCCCGGAGTCACCTAGTGCAG | 22300 fluorescence intensity (a.u.)
39 | GCCACCGCTGCATCATCCCGCCTGTCTGCCTGCGCGCGCCCGGAGTCACCTAGTGCAG | 3430 fluorescence intensity (a.u.)
40 | CTCCATCTCGCAGTCGCAGTGCCAGCTAAGGCCTTGTACACGGAGTCACCTAGTGCAG | 3240 fluorescence intensity (a.u.)
41 | ATTGTTGACACTATGACTTTCTTACTTTGACCGCAATTTTCGGAGTCACCTAGTGCAG | 3720 fluorescence intensity (a.u.)
42 | TCACGAACTGTGTACCGGATGCCACGTCACACAGTTGTCTCGGAGTCACCTAGTGCAG | 41200 fluorescence intensity (a.u.)
